From PubChem BioAssay (Tox21)
Inconclusive results are not listed. The source made the active and inactive calls. Unless noted, calls follow the shape of the dose curve; as a rule, active = well fitted curve in the direction sought with a large enough effect in the repeat runs; inconclusive = weak or mixed curves; inactive = no such curve, though single readings can be large; an effect the other way counts as inactive or inconclusive.

Tests used:
[1] = qHTS assay to identify small molecule agonists of the retinoic acid receptor (RAR) signaling pathway (AID 1159553); also: potency is read from the fitted curve at half-maximal effect
Method in brief: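 6 hr compound exposure (DMSO vehicle) of overnight-plated C3RL4 RARE-luc cells at 37 C; luminescence quantified after 30 min RT with luciferase reagent.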

[2] = qHTS assay to identify small molecule antagonists of the estrogen related receptor (ERR) signaling pathway from Tox21 library - cell viability counter screen (AID 1224834); also: nearly all actives have a fitted effect of over 30% in size; also: potency is read from the fitted curve at half-maximal effect
Method in brief: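 Seeded ERR cells were rested 6 h at 37 C/5% CO2 before compounds, positive and negative controls or DMSO were added. Incubation continued for 17.5 h, and viability was then quantified by CellTiter-Fluor fluorescence.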

[3] = target: Luciferin 4-monooxygenase (Photinus pyralis) (UniProt P08659); assay: qHTS assay to identify small molecule inhibitors of firefly luciferase (AID 1224835); also: nearly all actives have a fitted effect of over 25% in size; also: potency is read from the fitted curve at half-maximal effect
Method in brief: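 Biochemical qHTS: compounds run as interplate titrations against purified firefly enzyme, with D-luciferin and ATP each at its KM concentration. Light output recorded by CCD imaging.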

[4] = qHTS assay to identify small molecule agonists of the constitutive androstane receptor (CAR) signaling pathway - cell viability counter screen (AID 1224836); also: series mostly up to about 92 µM; nearly all actives have a fitted effect of over 45% in size
Method in brief: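 Multiplexed viability check: HepG2-CYP2B6-hCAR cells, 15-point compound dosing, 0.75 uM PK11195 final, 23 h at 37 C, CellTiter-Fluor fluorescence.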

[5] = qHTS assay to identify small molecule antagonists of the constitutive androstane receptor (CAR) signaling pathway - cell viability counter screen (AID 1224837); also: series mostly up to about 92 µM; nearly all actives have a fitted effect of over 45% in size
Method in brief: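 To flag cytotoxic false antagonists, HepG2 hCAR/CYP2B6-2.2kb cells were treated 23 hr with 15-concentration compound series and 50 nM CITCO at 37 C/5% CO2; CellTiter-Fluor fluorescence was the measured end point.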

[6] = target: Nuclear receptor subfamily 1 group I member 3 (Homo sapiens) (UniProt Q14994); assay: qHTS assay to identify small molecule antagonists of the constitutive androstane receptor (CAR) signaling pathway (AID 1224838);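 also: HepG2 cells stably expressing hCAR with CYP2B6 luciferase reporter stimulated by CITCO; nearly all actives have a fitted effect of over 40% in size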; also: potency is read from the fitted curve at half-maximal effect
Method in brief: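 Human hepatoma HepG2 cells expressing hCAR and a CYP2B6 promoter (2.2 kb) luciferase construct; compound titration (15 points) with 50 nM CITCO final, 24 h at 37 C/5% CO2; luminescence via ONE-Glo after 30 min at room temperature.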

[7] = target: Nuclear receptor subfamily 1 group I member 3 (Homo sapiens) (UniProt Q14994); assay: qHTS assay to identify small molecule agonists of the constitutive androstane receptor (CAR) signaling pathway (AID 1224839); also: nearly all actives have a fitted effect of over 15% in size; also: potency is read from the fitted curve at half-maximal effect;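 as to activation: HepG2 cells stably carrying human CAR and a CYP2B6 luciferase reporter; series mostly up to about 92 µM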
Method in brief: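 Using human hepatoma HepG2 cells engineered with hCAR and a CYP2B6-2.2kb reporter, 15-concentration compound series were incubated 24 h alongside PK11195 at 0.75 uM final, with luminescence quantified afterwards.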

[8] = qHTS assay to identify small molecule antagonists of the estrogen related receptor signaling pathway with the pleiotropic PPARgamma coactivator (PGC) from Tox21 10K library - cell viability counter screen (AID 1224840; active = well fitted cell-killing curve with a large enough effect in the repeat runs, not every such curve was filed as active; also: nearly all actives have a fitted effect of over 40% in size)
Method in brief: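 Seeded PGC/ERR cells (2,000/well, 6 h, 37 C/5% CO2) get compound by pin tool; 17.5 h incubation at 37 C; CellTiter-Fluor added, 30 min, fluorescence measured.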

[9] = qHTS assay to identify small molecule antagonists of the estrogen related receptor signaling pathway with the pleiotropic PPARgamma coactivator (PGC) from Tox21 10K library (AID 1224841; call rule not given here; also: actives are mostly falling curves and most rising ones were filed inactive; nearly all actives have a fitted effect of over 50% in size; also: potency is read from the fitted curve at half-maximal effect)
Method in brief: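 Test chemicals dissolved in DMSO were applied to pre-incubated (6 h) PGC/ERR cells at 2,000 cells/well for an 18 h, 37 C treatment; reporter luminescence was then read using One-Glo.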

[10] = qHTS assay to identify small molecule agonists of the estrogen related receptor signaling pathway with the pleiotropic PPARgamma coactivator (PGC) from Tox21 10K library (AID 1224842); also: nearly all actives have a fitted effect of over 15% in size
Method in brief: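 PGC/ERR reporter cell line, 2,000 cells per well, incubated 6 h at 37 C before 23 nL compound in DMSO was added. After 18 h at 37 C, One-Glo luminescence read following 30 min at room temperature.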

[11] = target: Thyrotropin receptor (Homo sapiens) (UniProt P16473); assay: qHTS assay to identify small molecule agonists of the thyroid stimulating hormone receptor (TSHR) signaling pathway (AID 1224843; calls by dose curve; also: nearly all actives have a fitted effect of over 45% in size)
Method in brief: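 HEK293/TSHR, 800 cells/well; cpd 30 min RT; add cAMP-d2 + anti-cAMP-cryptate, 1 h RT; fluorescence read on plate reader. 15-pt titration, n=3.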

[12] = qHTS assay to identify small molecule antagonists of the estrogen related receptor (ERR) signaling pathway - cell viability counter screen (AID 1224818); also: series mostly up to about 46 µM
Method in brief: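 Compounds dissolved in DMSO were applied to ERR cells seeded at 2,000 per well 6 h earlier. Cell viability followed 17.5 h later via 30-min CellTiter-Fluor fluorescence.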

[13] = qHTS assay to identify small molecule antagonists of the estrogen related receptor (ERR) signaling pathway (AID 1224819;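 also: luminescence from an ERR-driven luciferase reporter measured with One-Glo reagent; series mostly up to about 46 µM; nearly all actives have a fitted effect of over 50% in size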)
Method in brief: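 Compounds dissolved in DMSO were pin-transferred onto ERR cells that had been plated 6 h earlier, and cells were then incubated 18 h at 37 C; signal was luciferase luminescence via One-Glo.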

[14] = qHTS assay to identify small molecule agonists of the estrogen related receptor (ERR) signaling pathway (AID 1224820); also: potency is read from the fitted curve at half-maximal effect
Method in brief: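 Luminescence readout (One-Glo, 30 min RT) from NTP-supplied ERR cell line exposed to compounds for 18 h at 37 C. Cells seeded 2,000 per well and pre-incubated 6 h before pin-tool compound transfer.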

[15] = system: estrogen-related receptor alpha (ERRalpha) with PGC-1alpha coactivator, human; assay: qHTS assay to identify small molecule antagonists of the estrogen related receptor signaling pathway with the pleiotropic PPARgamma coactivator (PGC) (AID 1224821; calls by dose curve;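 also: series mostly up to about 46 µM; lower luminescence signal means antagonism of PGC/ERR signalling; nearly all actives have a fitted effect of over 50% in size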)
Method in brief: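 PGC/ERR reporter cells; 6 h pre-incubation 37 C/5% CO2; pin-tool compound in DMSO, 18 h 37 C; One-Glo added, 30 min RT; luminescence read. qHTS antagonist mode.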

[16] = qHTS assay to identify small molecule agonists of the hypoxia (HIF-1) signaling pathway - cell viability counter screen (AID 1224844; calls by dose curve; also: nearly all actives have a fitted effect of over 50% in size; also: potency is read from the fitted curve at half-maximal effect)
Method in brief: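 HRE-bla ME-180; 0.5% dFBS; cpd 17 h, 37C, 5% CO2; CellTiter-Glo lum., 30 min RT, post-FRET read, same wells.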

[17] = qHTS assay to identify small molecule agonists of the hypoxia (HIF-1) signaling pathway (AID 1224846; active = well fitted activation curve with a large enough effect in the signal ratio in the repeat runs, not every such curve was filed as active; the % refers to the signal ratio)
Method in brief: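 Reporter induction in HRE-bla ME-180 cells is taken as agonism: cells sit 5 hrs after plating, receive compounds or DMSO only, incubate 17 hrs at 37C under 5% CO2, and are loaded with CCF4-AM for beta-lactamase FRET measurement.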

[18] = qHTS assay to identify small molecule agonists of H2AX (AID 1224845; active = well fitted activation curve with a large enough effect in the signal ratio in the repeat runs, not every such curve was filed as active; the % refers to the signal ratio)
Method in brief: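 Wild-type CHO-K1 cells, plated overnight, exposed 3hr at 37C to 15 concentrations (0.76% DMSO final). Lysed, then HTRF anti-pH2AX (S139) cryptate and anti-H2AX-d2 antibodies, 24 hr room temperature; 665/620 nm emission read.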

[19] = qHTS assay to identify small molecule antagonists of the estrogen related receptor signaling pathway with the pleiotropic PPARgamma coactivator (PGC) cell viability counter screen (AID 1224822; also: series mostly up to about 46 µM)
Method in brief: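 Counter screen for cell viability: PGC/ERR cells, 6 h pre-incubation after plating, 17.5 h compound exposure at 37 C, fluorescence from CellTiter-Fluor after 30 min.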

Measured: Potency

Nuclear receptor subfamily 1 group I member 3 (Homo sapiens), sequence (Q14994 whole entry, looked up): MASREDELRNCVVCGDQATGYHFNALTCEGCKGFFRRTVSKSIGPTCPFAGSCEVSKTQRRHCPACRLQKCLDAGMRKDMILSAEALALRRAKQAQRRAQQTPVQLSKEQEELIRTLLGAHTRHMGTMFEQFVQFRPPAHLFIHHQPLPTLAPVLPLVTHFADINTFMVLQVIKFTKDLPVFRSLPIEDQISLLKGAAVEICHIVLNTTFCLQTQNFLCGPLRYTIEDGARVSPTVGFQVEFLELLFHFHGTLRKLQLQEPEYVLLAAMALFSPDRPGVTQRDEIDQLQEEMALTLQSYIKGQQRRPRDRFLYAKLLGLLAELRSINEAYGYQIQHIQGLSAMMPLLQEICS
Luciferin 4-monooxygenase (Photinus pyralis), sequence (P08659 whole entry, looked up): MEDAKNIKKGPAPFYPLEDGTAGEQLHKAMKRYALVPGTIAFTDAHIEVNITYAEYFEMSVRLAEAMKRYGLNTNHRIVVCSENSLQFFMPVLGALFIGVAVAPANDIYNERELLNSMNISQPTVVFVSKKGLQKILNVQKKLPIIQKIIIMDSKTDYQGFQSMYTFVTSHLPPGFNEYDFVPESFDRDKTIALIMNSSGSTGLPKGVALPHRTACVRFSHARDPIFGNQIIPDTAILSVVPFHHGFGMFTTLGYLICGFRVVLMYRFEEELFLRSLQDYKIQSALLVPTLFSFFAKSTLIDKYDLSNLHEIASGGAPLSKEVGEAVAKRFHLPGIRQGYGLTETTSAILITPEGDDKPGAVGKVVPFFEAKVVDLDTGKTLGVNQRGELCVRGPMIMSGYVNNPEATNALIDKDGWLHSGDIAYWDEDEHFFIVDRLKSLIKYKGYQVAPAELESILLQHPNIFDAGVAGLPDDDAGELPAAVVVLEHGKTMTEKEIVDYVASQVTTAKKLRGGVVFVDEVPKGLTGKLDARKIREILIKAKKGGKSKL
Thyrotropin receptor (Homo sapiens), sequence (P16473 whole entry, looked up): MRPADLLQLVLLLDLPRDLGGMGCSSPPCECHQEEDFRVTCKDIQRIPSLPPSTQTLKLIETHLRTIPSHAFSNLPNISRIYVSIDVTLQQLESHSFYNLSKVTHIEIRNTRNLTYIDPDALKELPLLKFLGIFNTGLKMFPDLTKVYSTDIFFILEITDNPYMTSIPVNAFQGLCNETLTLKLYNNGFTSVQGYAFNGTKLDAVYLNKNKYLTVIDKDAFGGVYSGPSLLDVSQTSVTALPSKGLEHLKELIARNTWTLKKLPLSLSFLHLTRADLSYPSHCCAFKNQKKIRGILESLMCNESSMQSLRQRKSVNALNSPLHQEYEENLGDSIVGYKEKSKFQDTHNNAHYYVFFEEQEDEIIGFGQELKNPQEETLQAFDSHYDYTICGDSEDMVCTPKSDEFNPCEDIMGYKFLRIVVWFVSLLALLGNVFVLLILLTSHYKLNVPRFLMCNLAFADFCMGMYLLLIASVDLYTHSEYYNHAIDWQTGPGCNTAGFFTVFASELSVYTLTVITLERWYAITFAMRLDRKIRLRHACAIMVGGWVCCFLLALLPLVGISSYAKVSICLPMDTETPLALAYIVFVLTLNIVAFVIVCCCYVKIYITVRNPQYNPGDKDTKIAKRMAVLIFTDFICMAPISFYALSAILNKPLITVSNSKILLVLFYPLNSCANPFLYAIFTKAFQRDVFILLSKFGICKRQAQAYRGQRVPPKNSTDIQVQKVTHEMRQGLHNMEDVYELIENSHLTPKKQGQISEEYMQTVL

O=C1CCCCCCCCCCCCCC1
active: [7] 30.6 µM
inactive: [1] | [2] | [3] | [4] | [5] | [6] | [8] | [9] | [10] | [11]

C=CC1(C)CC(=O)C2(O)C(C)(O1)C(OC(C)=O)C(O)C1C(C)(C)CCC(O)C12C (stereo unspecified)
inactive: [12]

COc1ccc2c(c1)CCC1C2CC[C@@]2(C)C1CC[C@@H]2NCCCCCCN1C(=O)CCC1=O (stereo partly specified)
inactive: [12] | [13] | [14] | [15]

S=C1NC=NC2N=CNC12 (stereo unspecified)
inactive: [1] | [3] | [4] | [7] | [8] | [10] | [11] | [16] | [17]
active: [6] 6.11 µM | [9] 0.486 µM

Cc1ccc2nc(-c3ccc(N)cc3)sc2c1S(=O)(=O)O
inactive: [2] | [5] | [6] | [8] | [11] | [16]
active: [1] 0.426 µM | [3] 1.39 µM | [7] 9.54 µM

c1ccc2cc3c4ccccc4c4ccccc4c3cc2c1
inactive: [1] | [7] | [8] | [11]
active: [6] 10.9 µM | [16] 22 µM

C[C@H]1O[C@@H](O[C@H]2CC[C@@]3(C)[C@H](CC[C@@H]4[C@@H]3C[C@@H](O)[C@]3(C)[C@@H](C5=CC(=O)OC5)CC[C@]43O)C2)C[C@H](O)[C@@H]1O[C@H]1C[C@H](O)[C@H](O[C@H]2C[C@H](O)[C@H](O[C@@H]3O[C@H](CO)[C@@H](O)[C@H](O)[C@H]3O)[C@@H](C)O2)[C@@H](C)O1
inactive: [1] | [3] | [10] | [18] | [17]
active: [2] 0.168 µM | [9] 0.335 µM | [16] 0.379 µM

CC(Cc1ccc(O)c(O)c1)C(C)Cc1ccc(O)c(O)c1 (stereo unspecified)
active: [3] 71 µM
inactive: [1] | [4] | [5] | [6] | [10] | [11] | [16]

O=C1/C(=C/c2ccsc2)CC/C1=C\c1cccs1
active: [14] 24.6 µM
inactive: [12] | [13] | [15] | [19]

N[C@@H](Cc1cnc[nH]1)C(=O)O
inactive: [12] | [13] | [14] | [15] | [19]

N[C@@H](CS(=O)O)C(=O)O
inactive: [12] | [13] | [14] | [15] | [19]

NCc1cccc(C2CCN(C(=O)c3ccc(C#Cc4ccccc4F)o3)CC2)c1
active: [2] 68.6 µM | [16] 54.9 µM
inactive: [1] | [3] | [7]

CCCn1c(=O)c2c(ncn2C)n(CCC)c1=O
inactive: [12] | [13] | [14] | [15] | [19]

COc1cc(/C=C/C(=O)CC(=O)/C=C/c2ccc(O)c(OC)c2)ccc1O
inactive: [7] | [10]
active: [1] 9.75 µM | [2] 21.8 µM | [3] 28.4 µM | [6] 54.8 µM | [9] 19.4 µM | [16] 39.2 µM
